HSV augment: HSV replication enhancement | hit rate 0.005% among 220,000 | AID 1956 | maximum fold increase | HSV replication augmentation in cells, fold increase; in the data active means maximum fold increase above about 1.5; inconclusive means no clear call, values can overlap the other calls; tested in PC3 cells
Measles CPE: protection of cells from measles virus; Measles virus-infected cells, CPE protection, absorbance; protection (pct of control), % at 4 µM; hit rate 1.5% among 140,000; AID 841; in the data active means protection mostly above about 24%, no sharp cut-off; inactive means mostly below about 26%
Arbovirus anti: arbovirus infection inhibition; arbovirus infection cell-based antiviral screen; hit rate 0.37% among 200,000; AID 1251; inhibition, % at 10 µM; in the data active means inhibition above about 30%
ROMK primary: modulators of human ROMK potassium channel | P48048 | Tet-inducible ROMK, thallium flux fluorescence; actives lie on both sides | B-score at 10 µM | hit rate 2% among 130,000;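 active means signal ratio slope over the read window, or its plate-corrected B-score, at least 3 SD from the plate mean, either direction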;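 further: B-score of the F/F0 ratio slope over 7 to 12 s after thallium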
Target sequence (P48048 whole entry, looked up): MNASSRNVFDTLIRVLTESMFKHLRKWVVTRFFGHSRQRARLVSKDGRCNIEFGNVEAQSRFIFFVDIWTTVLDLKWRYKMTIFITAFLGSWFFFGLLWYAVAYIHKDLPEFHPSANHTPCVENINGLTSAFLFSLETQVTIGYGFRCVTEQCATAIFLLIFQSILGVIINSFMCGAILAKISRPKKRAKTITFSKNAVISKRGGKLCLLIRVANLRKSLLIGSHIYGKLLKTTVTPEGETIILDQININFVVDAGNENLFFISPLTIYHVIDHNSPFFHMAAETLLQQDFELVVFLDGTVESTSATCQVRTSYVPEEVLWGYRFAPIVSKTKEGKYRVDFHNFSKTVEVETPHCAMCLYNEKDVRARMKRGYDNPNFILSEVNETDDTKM
Cl transport mod: modulators of human KCC2 chloride dependent transport. Q9H2X9. KCC2 cells, thallium flux FluoZin-2 fluorescence. B-score of Tl+ flux slope (higher = more flux/activation; lower = inhibition) at 10 µM. hit rate 2.2% among 190,000. AID 1456;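 active means thallium flux slope and its plate-corrected score both differing from the plate sample mean at a set confidence after two filtering rounds, in either direction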;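 further: slope of fluorescence scaled to starting intensity during 10 to 20 s after thallium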
ROMK retest: confirmation of human ROMK potassium channel modulators. hit rate 54% among 3,000. normalized thallium flux (F/F0 slope) at 10 µM. shares compounds with ROMK primary. AID 1917. ROMK thallium flux, fluorescence ratio; hits give low values;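 active means Flux at 10 µM at least 3 SD below or above vehicle control mean in one or both replicates; inconclusive means no clear call, values can overlap the other calls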
* = called active by the depositor; i = inactive; ? = inconclusive; / = no result shown. Shown are actives, neighbours in structure and some others; about 4% of the full set was active somewhere.

SMILES | HSV augment | Measles CPE | Arbovirus anti | ROMK primary | Cl transport mod | ROMK retest
CC(C)Nc1nnc(SC(C)C(=O)NCc2ccc3c(c2)OCO3)s1 (stereo unspecified) | i | / | 1 | 1.7* | -0.055 | 0.077
CCOc1ccc2c(c1)/C(=C(\C(Cl)=C(Cl)Cl)[N+](=O)[O-])N2 | i | / | -1 | -4.7* | 0.0069 | 0.053*
CC(C)(C)NCC(O)COc1ccccc1C(C)(C)C (stereo unspecified) | i | 4 | -12 | -3.8* | 0.077 | 0.078
O=C(/C=C/c1cccs1)c1ccc(Br)cc1 | i | 2 | 10 | / | 0.51 | /
COCCNC(=S)Nc1ccc2[nH]c(=O)[nH]c2c1 | i | / | 2 | 1.8* | 1.6 | 0.072
O=c1c(Cc2ccccc2)c(O)c2cccc3c4c(n1c23)CCCC4 | i | / | / | 3.8* | -2.4 | ?
CC1CC(C)(C)NC(=S)N1CCC(=O)N1CCc2ccccc2C1 (stereo unspecified) | i | / | 5 | 0.22 | 0.025 | /
COc1ccc(S(=O)(=O)CCC(=O)Nc2cccc(OC)c2)cc1 | i | / | 8 | 0.33 | 0.46 | /
O=c1[nH]c(SCc2nc3ccccc3c(=O)n2-c2ccccc2)nc2ccccc12 | i | 5 | -4 | / | 1.5 | /
CCN(CC)CCCNC(=S)N(Cc1cccs1)Cc1cc2cc3c(cc2[nH]c1=O)OCCO3 | i | / | -21 | -11* | 1.6 | 0.055*
Cc1cc(C)c(NC(=O)NC(=O)C(Cl)(Cl)Cl)c(C)c1 | i | / | 5 | -0.012 | -0.34 | /
O=C1NC(=S)S/C1=C\c1cc2ccccc2nc1N1CCCCC1 | i | / | / | / | / | /
CCOC(=O)c1cccnc1SCC(=O)NCc1ccccc1 | i | 16 | 2 | -0.61 | / | /
CCCC(c1nnnn1C(C)(C)CC)N(CCCO)Cc1cc2cc(C)cc(C)c2[nH]c1=O (stereo unspecified) | i | 18 | -11 | -3.7* | / | 0.055*
COc1ccccc1/C=C/C1(C(=O)NC2CCCC2)CC(=O)N1c1ccc(F)cc1 (stereo unspecified) | i | 2 | -12 | -2.7 | 0.64 | /
CC(=O)Nc1ccc(C(C#N)c2ccccc2)cc1 (stereo unspecified) | i | / | -6 | 0.43 | 0.13 | /
O=C(COc1cc(Cl)c(Cl)cc1Cl)N1CCN(c2ccccn2)CC1 | i | / | 3 | -3* | 0.036 | 0.066*
O=C(Nc1ccc(F)cc1)Nc1nnc(-c2ccncc2)s1 | i | 3 | 25 | -2.1* | 1.3 | 0.08
Cc1cc(C)n2nc(SCc3nnc(-c4ccccc4Br)o3)nc2n1 | i | / | 0 | -0.034 | -0.31 | /
CCC(=O)Oc1ccc2c(c1)O/C(=C\c1ccco1)C2=O | / | / | / | -7.4* | i | 0.051*
Cc1nn2c(=O)c3c4c(sc3nc2n1-c1ccccc1)COC(C)(C)C4 | i | / | / | / | -0.43 | /
CC(/C=N/NC(=O)c1cc(-c2cccnc2)nc2c1c(C)nn2-c1ccccc1)=C\c1ccccc1 | i | 3 | 6 | / | 1.2 | ?
O=C(O)CCC(=O)Nc1ccccc1C(=O)N1CCN(c2ccc(Cl)cc2)CC1 | i | / | 4 | -0.36 | 0.45 | /
O=C(Nc1ccc(S(=O)(=O)Nc2nccs2)cc1)c1cc(-c2ccccc2Cl)nc2ccccc12 | / | 5 | 1 | 4.2* | 2.5 | 0.088
O=C(NCc1cccnc1)/C(=C\c1ccc(-c2cccc(Cl)c2)o1)S(=O)(=O)c1ccccc1 | i | 5 | -41 | -4.8* | -0.23 | 0.05*
SMILES | HSV augment | Measles CPE | Arbovirus anti | ROMK primary | Cl transport mod | ROMK retest
COc1ccc2c(c1)Cc1sc(NC(=O)c3cccs3)nc1-2 | i | 12 | -8 | -4.1* | -1.4 | 0.076
O=[N+]([O-])c1ccc(/C=C/c2ccc3ccccc3n2)cc1 | i | / | -24 | -1.4 | 0.17 | /
COc1ccc(C(C[N+](=O)[O-])C2(c3ccc(OC)c(OC)c3)C(=O)c3ccccc3C2=O)cc1 (stereo unspecified) | i | 0 | -36 | -5.1* | 0.19 | ?
CC(C)C[C@@H](CSc1ccc(Br)cc1)N1CCN(CC(C)C)CCC1=O | i | / | / | / | -2.5 | /
N#Cc1cnc(NOCc2ccc(Cl)cc2)nc1 | i | / | 27 | -9.5* | -0.036 | 0.074
CCCCCc1cc(=O)[nH]c(=S)[nH]1 | i | / | / | / | -1.2 | /
CC(C)(C)c1cnnn1-c1ccc(C(=O)CCl)cc1 | i | 10 | -6 | / | 0.16 | 0.054*
O=S(=O)(Nc1ccccn1)c1cccs1 | i | / | 5 | 0.76 | -0.016 | /
COc1ccc(CCNC(=O)CN(c2cc([N+](=O)[O-])ccc2OC)S(C)(=O)=O)cc1OC | i | / | 0 | 1.3 | 0.36 | /
CN(CCC#N)C(=O)COC(=O)c1ccccc1OCc1ccccc1Cl | i | / | 3 | 0.17 | -0.83 | /
O=C1N=C(N2CCOCC2)S/C1=C\c1ccc(-c2ccccc2Cl)o1 | i | 20 | -9 | / | i | 0.052*
COc1ccccc1N(CC(=O)N(CC(C)C)CC(C)C)S(=O)(=O)c1cccs1 | i | / | 0 | -4.1* | -1.2 | 0.067*
O=C(N/N=C/c1ccccn1)c1cccc(S(=O)(=O)N2CCCC2)c1 | i | / | / | / | -0.11 | /
Cc1c(CN2CCC(CO)(CCOc3ccccc3)CC2)[nH]c2c(Cl)cccc12 | i | / | -41 | -1.2 | 0.28 | /
Cc1ccccc1NC(=O)OCc1cn(-c2ccc(Cl)cc2)nn1 | i | 6 | 0 | / | 0.45 | /
Cc1cccn2c(=O)c3cc(C(=O)NC4CCCC4)c(=N)n(C4CCCC4)c3nc12 | i | 19 | -48 | -2.6* | -1.7 | ?
Cc1ccc(NC(=S)NNC(=O)c2ccccc2O)c(C)c1 | i | / | -12 | 2.9* | 2.6 | 0.064*
COc1ccc(C(=O)NCc2c(CC(C)C)oc(C)c2C(=O)O)cc1 | i | 24 | 0 | / | -0.46 | 0.076
C=CCNC(=O)/C(C#N)=C/c1ccc(OS(=O)(=O)c2ccc(C)cc2)c(OC)c1 | i | 9 | -31 | -4.6* | 0.054 | 0.042*
COc1cc(/C=C/[N+](=O)[O-])ccc1OCc1cccc(C(=O)O)c1 | i | / | -6 | -6* | -2.8 | 0.037*
CCOC(=O)C(C)CC(C)C(=O)N1CCOCCN(C(=O)C(C)CC(C)C(=O)OCC)CCOCC1 (stereo unspecified) | i | 11 | 7 | / | 0.31 | 0.091
O=[N+]([O-])c1ccc2c(c1)nc1n2CCN(c2ccccc2)C1 | i | / | / | / | 0.35 | 0.072
O=C1NC(c2ccccc2)=C(c2nc3ccccc3s2)C(c2ccc(F)cc2)N1 (stereo unspecified) | i | 7 | -38 | / | -0.059 | /
O=C(O)C1CCCCC1C(=O)NCCc1ccncc1 (stereo unspecified) | i | 31 | -1 | 2.4* | -0.084 | 0.073
COc1cc(C(=O)N2CCN(Cc3ccccc3C(F)(F)F)CC2)cc(OC)c1OC | / | 10 | 1 | -2.6* | / | 0.077
O=C(NC(=S)Nc1ccccn1)c1ccc([N+](=O)[O-])cc1 | i | 10 | -2 | -0.0062 | 2.1 | /
C=C1C(=O)C=C2CN(C(=O)c3ccccc3)[C@@](Cc3ccc(F)cc3)(C(=O)OC)[C@@H]12 | i | 0 | -38 | -4.4* | -1.1 | 0.05*

High-throughput results: PubChem, several laboratories
